Here are results for 39 molecules from the antibiotic and cytotoxicity screens of Wong et al. (2023).

The structures appear in SMILES notation. About 1,500 (3.8%) of roughly 39,000 compounds were called active. The sample as a whole holds a higher share of actives than the screen did.

For this assay, the system named is HSkMC (human skeletal muscle cells). The assay is described as follows: cytotoxicity call (relative viability < 0.9). The conditions noted are these: 10 µM.
Take `C[C@H]1CN([C@@H](C)CO)C(=O)Cc2cc(NC(=O)Nc3cccc4ccccc34)ccc2O[C@@H]1CN(C)Cc1ccc(C(=O)O)cc1`: the cytotoxicity call was “inactive”.

For `C[C@@H]1CN([C@@H](C)CO)C(=O)Cc2cc(NS(=O)(=O)c3cn(C)cn3)ccc2O[C@H]1CN(C)C(=O)Nc1ccccc1`, the cytotoxicity call was “inactive”.

For `Cl.Clc1ccc2c(c1)CCc1cccnc1C2=C1CCNCC1`, the cytotoxicity call was “inactive”.

Turning to `Cc1ccc(S(=O)(=O)Nc2ccc3c(c2)C(=O)N([C@H](C)CO)C[C@H](C)[C@@H](CN(C)Cc2ccc(C(F)(F)F)cc2)OCCCC[C@@H](C)O3)cc1`, the cytotoxicity call is “inactive”.

With `C[C@H]1CN([C@@H](C)CO)C(=O)Cc2cc(NS(=O)(=O)c3ccc(Cl)cc3)ccc2O[C@@H]1CN(C)Cc1ccc(Oc2ccccc2)cc1`, the cytotoxicity call was “active”.

`O=C(C[C@H]1CC[C@@H]2[C@H](COC[C@H](O)CN2S(=O)(=O)c2ccc(F)cc2)O1)NCCN1CCCCC1`: the cytotoxicity call was “inactive”.

As for `O=C(Nc1ccc(F)cc1)N[C@@H]1C[C@@H]2O[C@H](CO)CC[C@@H]2O[C@@H]1CCc1ccc(-c2ccccc2)cc1`, the cytotoxicity call was “inactive”.

As for `O=C(C[C@@H]1C[C@H]2c3cc(NC(=O)c4ccc5c(c4)OCO5)ccc3O[C@H]2[C@H](CO)O1)NCc1ccc(Oc2ccccc2)cc1`, the cytotoxicity call is “inactive”.

For `CCC(=O)N(C)C[C@H]1Oc2ncc(C#C[C@@H](C)O)cc2C(=O)N([C@H](C)CO)C[C@@H]1C`, the cytotoxicity call is “inactive”.

Take `COc1ccc(CN(C)C[C@@H]2OCCCC[C@@H](C)Oc3ccc(NC(=O)Nc4ccc(C(F)(F)F)cc4)cc3C(=O)N([C@@H](C)CO)C[C@H]2C)cc1`: the cytotoxicity call is “active”.

In the case of `COc1ccc(-c2oc3c(CC=C(C)C)c(O[C@@H]4O[C@H](CO)[C@@H](O)[C@H](O)[C@H]4O)cc(O)c3c(=O)c2O[C@@H]2O[C@@H](C)[C@H](O)[C@@H](O)[C@H]2O)cc1`, the cytotoxicity call is “active”.

With `CCc1nc2ccc(C(=O)Nc3cccc(OCC(=O)N(C)C)c3)cn2c1N(C)Cc1cc2ccccc2s1`, the cytotoxicity call is “inactive”.

On to `C[C@H](CO)N1C[C@H](C)[C@@H](CN(C)Cc2ccc(-c3ccccc3)cc2)Oc2ccc(NS(=O)(=O)c3ccc(F)cc3)cc2CC1=O`, for which the cytotoxicity call is “inactive”.

Regarding `CNC[C@@H]1Oc2ccc(NS(=O)(=O)c3cn(C)cn3)cc2C(=O)N([C@H](C)CO)C[C@H]1C`, the cytotoxicity call is “inactive”.

For `C[C@H]1CN([C@@H](C)CO)C(=O)Cc2cc(NS(=O)(=O)c3ccc(F)cc3)ccc2O[C@@H]1CN(C)Cc1ccc(-c2ccccc2)cc1`, the cytotoxicity call was “active”.

`C[C@H](O)C#Cc1ccc2c(c1)O[C@H](CN(C)C(=O)CN(C)C)[C@H](C)CN([C@@H](C)CO)S2(=O)=O`: the cytotoxicity call was “inactive”.

On to `Cc1noc(C)c1S(=O)(=O)Nc1ccc2c(c1)C(=O)N([C@@H](C)CO)C[C@@H](C)[C@H](CN(C)C(=O)Nc1ccc(C(F)(F)F)cc1)OCCCC[C@H](C)O2`, for which the cytotoxicity call is “inactive”.

Turning to `COc1ccc(cc1)S(=O)(=O)N1C[C@]2(C1)CN([C@@H](CO)c1c2c2ccc(cc2n1C)OC)C(=O)CN(C)C`, the cytotoxicity call was “inactive”.

In the case of `COCC#Cc1ccc2c(c1)O[C@@H](CN(C)S(=O)(=O)c1ccc(F)cc1)[C@@H](C)CN([C@H](C)CO)S2(=O)=O`, the cytotoxicity call was “inactive”.

On to `Cc1cc(C(=O)Nc2cccc3c2O[C@H](CN(C)S(=O)(=O)c2ccc(F)cc2)[C@@H](C)CN([C@H](C)CO)C3=O)n(C)n1`, for which the cytotoxicity call is “inactive”.

In the case of `O=C(O[C@H]1[C@H](O)[C@@H](CO)O[C@H](c2c(O)cc(O)c(C(=O)c3ccc(O)cc3)c2O)[C@H]1OC(=O)c1cc(O)c(O)c(O)c1)c1cc(O)c(O)c(O)c1`, the cytotoxicity call was “inactive”.

With `OCc1ncc[nH]1`, the cytotoxicity call was “inactive”.

Consider `CC(C)C[C@H](NC(=O)[C@H](CCc1ccccc1)NC(=O)CN1CCOCC1)C(=O)N[C@@H](Cc1ccccc1)C(=O)N[C@@H](CC(C)C)C(=O)[C@@]1(C)CO1`, for which the cytotoxicity call is “active”.

Consider `O=C(O)CC(O)(CC(=O)O)C(=O)O.[LiH].[LiH].[LiH]`, for which the cytotoxicity call was “inactive”.

In the case of `C[C@@H]1CCCCO[C@@H](CN(C)Cc2ccc(C(F)(F)F)cc2)[C@@H](C)CN([C@@H](C)CO)C(=O)c2cc(NS(=O)(=O)c3ccc(Cl)cc3)ccc2O1`, the cytotoxicity call is “inactive”.

Take `COc1cccc(S(=O)(=O)Nc2ccc3c(c2)[C@H]2C[C@H](CC(=O)NCCc4ccccc4)O[C@@H](CO)[C@H]2O3)c1`: the cytotoxicity call was “inactive”.

Turning to `Cc1noc(C)c1NC(=O)Nc1ccc2c(c1)C(=O)N([C@@H](C)CO)C[C@@H](C)[C@H](CN(C)C(=O)Nc1cccc3ccccc13)OCCCC[C@H](C)O2`, the cytotoxicity call was “inactive”.

Turning to `COc1ccc(NC(=O)Nc2ccc3c(c2)C(=O)N([C@H](C)CO)C[C@H](C)[C@H](CN(C)Cc2ccc(C(=O)O)cc2)OCCCC[C@H](C)O3)cc1`, the cytotoxicity call was “inactive”.

Consider `CCn1nc(C)c([C@@H](C)N)c1C`, for which the cytotoxicity call is “inactive”.

In the case of `CCCC#Cc1ccc2c(c1)O[C@@H](CN(C)Cc1ccc3c(c1)OCO3)[C@H](C)CN([C@H](C)CO)S2(=O)=O`, the cytotoxicity call is “inactive”.

For `COc1cccc(NC(=O)N(C)C[C@H]2Oc3ncc(C#Cc4cccnc4)cc3C(=O)N([C@@H](C)CO)C[C@@H]2C)c1`, the cytotoxicity call was “inactive”.

For `C[C@@H]1CCCCO[C@@H](CN(C)C(=O)C2CCCCC2)[C@H](C)CN([C@@H](C)CO)C(=O)c2cc(NS(=O)(=O)c3ccc(Cl)cc3)ccc2O1`, the cytotoxicity call is “inactive”.

Consider `COc1ccc(S(=O)(=O)Nc2ccc3c(c2)C(=O)N([C@@H](C)CO)C[C@H](C)[C@H](CN(C)S(C)(=O)=O)OCCCC[C@@H](C)O3)cc1`, for which the cytotoxicity call was “inactive”.

For `C[C@@H]1CN([C@H](C)CO)S(=O)(=O)c2ccc(-c3cccnc3)cc2O[C@H]1CN(C)C(=O)c1cccc(F)c1`, the cytotoxicity call is “inactive”.

In the case of `COc1cccc(C(=O)Nc2ccc3c(c2)C(=O)N(C)[C@@H]2CC[C@H](CC(=O)NCCCN4CCOCC4)O[C@H]2CO3)c1`, the cytotoxicity call was “inactive”.

Regarding `C[C@H]1CN([C@@H](C)CO)C(=O)c2cc(NS(=O)(=O)c3ccccc3)ccc2O[C@@H]1CN(C)Cc1ccc(-c2ccccc2)cc1`, the cytotoxicity call was “inactive”.

As to `C[C@@H]1CN([C@@H](C)CO)C(=O)Cc2cc(NC(=O)Nc3ccc(C(F)(F)F)cc3)ccc2O[C@@H]1CN(C)C(=O)Nc1ccccc1`, the cytotoxicity call is “active”.

Regarding `C[C@@H]1CN([C@@H](C)CO)C(=O)c2cccc(NC(=O)Nc3cccc4ccccc34)c2O[C@H]1CN(C)C(=O)Nc1ccc(C(F)(F)F)cc1`, the cytotoxicity call is “active”.

For the molecule `COc1ccc(-c2ccccc2)cc1NC(=O)c1ccc2nc(C)c(N(C)C(=O)CCc3ccccc3)n2c1`, the cytotoxicity call was “inactive”.
